This is an account of results in PubChem BioAssay.

SMILES strings stand for the structures.

The subject of the test is Chordin-like protein 2 (CHRDL2). The test can be described thus: compounds binding chordin-like 2 – biochemical, small-molecule microarray, 635 nm fluorescence, primary screen (AID 1126).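 Also: printed compound slides probed with Chrdl2 protein at 4 µg/mL for 1 h at 4 C; score merges 667 nm emission intensity with signal to noise over three replicate slides.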 Particulars: fluorescence 635 nm, higher = more signal.
The compound `CO[C@@H]1COC(=O)[C@@H]2CCCN2C(=O)[C@@H](C)COC(=O)[C@H](COCc2ccccc2)NC(=O)CC=C[C@H]1C` yielded a composite z-score of 0.611.

`C#CCCCON=C1C[C@@H](O)[C@@H](O)[C@@H]2[C@@H]3C(=O)N([C@@H](C)c4ccccc4)C(=O)[C@@H]3CC[C@H]12` came in with a composite z-score of 0.523. Then `COCCCNC(=O)[C@@]1(C)c2ccccc2C(=O)N(Cc2ccc(OC(F)(F)F)cc2)[C@H]1c1ccc(CO)cc1`, with -0.654; and `C=COC[C@H]1CN2[C@@H](CC[C@@H](C)[C@@H]2c2ccc(Br)cc2)C(=O)O1`, with 0.664.

`CC(CCN1CCCCc2nc(C)c(C)cc21)=NOC(C)CN1CCCc2nc(C)c(C)cc21` (stereo unspecified) returned a composite z-score of 1.2. `CC(C)=NOCc1ccc(-c2cc(-c3ccccc3)no2)cc1` gave a composite z-score of 0.14.

In turn, `CCc1cc2c(nc1CC)CCN(CCC(C)=NOC[C@@H](O)[C@H]1O[C@@H]3OC(C)(C)O[C@@H]3[C@H]1O)C2` returned a composite z-score of 0.382. Consider `COc1cccc([C@H]2Oc3ccc(OC)cc3C(=NO[C@H](C)c3cn([C@@H]4COC[C@H]4O)nn3)[C@@H]2O)c1`, for which the composite z-score was -0.353. For the compound `O=C(NN=C1C[C@@H](O)[C@@H](O)[C@@H]2[C@@H]3C(=O)N(c4ccc(F)cc4F)C(=O)[C@@H]3CC[C@@H]12)OCc1ccccc1`, the composite z-score amounted to 0.272. For the compound `CCOC(=O)[C@H](Cc1ccccc1)NC(=O)CCC1CC(OC(=O)NCc2ccc3c(c2)OCO3)CC2(CCCC(COC(=O)NCc3cccc(C(F)(F)F)c3)O2)O1` (stereo partly specified), the composite z-score came out at 0.393.

On to `C[C@@H](c1ccccc1)N1C(=O)[C@H]2[C@H]3[C@H](O)C=CC(=O)[C@@H]3CC[C@H]2C1=O`, for which the composite z-score amounted to 0.778. As to `Cc1cc2c(c(=O)o1)[C@H](O)[C@H]1O[C@H]1C2=O`, the composite z-score stood at 0.26.

In the case of `COc1ccc(COC(=O)NN=C2C[C@@H](O)[C@@H](O)[C@@H]3[C@@H]4C(=O)N(c5ccc(F)cc5F)C(=O)[C@@H]4CC[C@@H]23)cc1`, the composite z-score is -0.0448. `CO[C@@H]1COC(=O)CCC[C@@H](C)[C@H](OC)COC(=O)CCC[C@H]1C` came in with a composite z-score of 0.777. The compound `O=C1C[C@@H](O)[C@@H](O)[C@@H]2[C@@H]3C(=O)N(Cc4ccc5c(c4)OCO5)C(=O)[C@@H]3CC[C@@H]12` had a composite z-score of 0.558. `CC=CC1=C(CO)[C@H](O)[C@H]2O[C@H]2[C@H]1O`: the composite z-score is 1.09.

For the compound `CC(C)[C@H](NC(=O)OC(C)(C)C)[C@@H](O)CC(=O)OC(C)(C)C`, the composite z-score is -0.646. `CO[C@H]1COC(=O)[C@@H]2CCCN2C(=O)CC=C[C@@H](C)[C@H](OC)COC(=O)CC=C[C@@H]1C` showed a composite z-score of 1.38. With `COC(=O)[C@H](C)NC(=O)CCC1CC(OC(=O)NCCc2ccc(F)cc2)CC2(CCCC(COC(=O)NCCc3ccc(Cl)cc3)O2)O1` (stereo partly specified), the composite z-score was determined as 1.09.

Turning to `CC(C)=CCCC(C)=CCON=C1[C@H]2CCn3c(=O)n(C)c(=O)n3[C@H]2[C@H](O)[C@@H]2O[C@H]12`, the composite z-score came to 0.916.

In turn, `O=C(NN=C1C[C@@H](O)[C@@H](O)[C@@H]2[C@@H]3C(=O)N(c4cccc(Oc5ccccc5)c4)C(=O)[C@@H]3CC[C@@H]12)OCc1ccccc1` yielded a composite z-score of 0.162.

`CC(=O)OC[C@H]1O[C@H](C#CCCCc2ccccc2)C=C[C@@H]1OC(C)=O`: the composite z-score is 0.192. Take `CC(CCN1CCc2nc(-c3ccccc3)c(-c3ccccc3)cc2C1)=NO[C@H](C)c1cn([C@@H]2COC[C@H]2O)nn1`: the composite z-score is 0.0957. Turning to `O[C@@H](Cc1ccccc1)[C@H]1C2C=CCCC(c3ccccc3)=C2CN1Cc1cccc(Cl)c1` (stereo partly specified), the composite z-score was determined as 0.441. In the case of `COc1ccc([Si](C)(C)[C@H]2[C@H](CCO)O[C@@]3(C(=O)N(Cc4cccc(NC(=O)[C@H](C)O)c4)c4ccccc43)[C@@H]2C)cc1` it was 0.189; in that of `O=C1NC(=O)C2C1C=CC(C(O)Cc1ccccc1)N2Nc1ccccn1` (stereo unspecified), 0.313; in that of `CC(CCC(=O)OC[C@H]1O[C@H](C#Cc2ccccc2)C=C[C@@H]1Oc1ccc(C)cc1)=NOC[C@@H](O)COCc1ccco1`, -3.83. `CC1CC/C=C\[C@H]2OC34C=CCN(Cn5nnc6ccccc65)C(=O)[C@H]3N(CCO)C(=O)[C@@H]4C2C(=O)O1` (stereo partly specified) registered a composite z-score of -1.62. Consider `CCOC(=O)CCN1C(=O)[C@H]2[C@H]3[C@H](O)[C@H](O)CC(=NNC(=O)OCc4ccc(OC)cc4)[C@@H]3CC[C@H]2C1=O`, for which the composite z-score was found to be 0.388. In turn, `CCN1C(=O)[C@H]2[C@H]3[C@H](O)[C@H](O)CC(=NOC(C)CN4CCCCc5nc(C)c(C)cc54)[C@@H]3CC[C@H]2C1=O` (stereo partly specified) displayed a composite z-score of 1.22.

The compound `C#CCCCON=C1C[C@@H](O)[C@@H](O)[C@@H]2[C@@H]3C(=O)N(CCC(=O)OCC)C(=O)[C@@H]3CC[C@@H]12` returned a composite z-score of 0.715.
